Screening results: PubChem, The Scripps Research Institute Molecular Screening Center
This is a sample that favours compounds with a hit; in the whole collection about 1.8% have one here.
LYPLA2 counter: counter-screen for PME1 inhibitors: inhibitors of human LYPLA2; O95372; recombinant LYPLA2, FP-Rh probe fluorescence polarization; inhibition, % at 5.9 µM; 320,000 tested, 0.38% active; AID 2177;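 active means inhibition above the screen-wide mean plus 3 SD, limit set per campaign, cut at about 26% in these data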;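 further: 0% = LYPLA2 with DMSO and 100% = wells lacking LYPLA2 enzyme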
Target sequence (O95372 whole entry, looked up): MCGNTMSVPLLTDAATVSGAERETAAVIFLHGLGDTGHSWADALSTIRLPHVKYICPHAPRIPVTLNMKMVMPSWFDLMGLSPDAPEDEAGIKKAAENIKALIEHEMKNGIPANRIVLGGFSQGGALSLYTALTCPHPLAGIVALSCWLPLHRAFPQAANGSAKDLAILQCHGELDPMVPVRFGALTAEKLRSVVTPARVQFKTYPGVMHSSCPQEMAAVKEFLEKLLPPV
PP5 inh: PP5 (human) phosphatase inhibition; P53041; purified PP5c, OMFP substrate fluorescence; inhibition, % at 6.7 µM; 320,000 tested, 0.18% active; AID 1987;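 active means inhibition above the campaign's mean inhibition across all tested compounds plus 3 SD, cut at about 9.5% in these data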;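 further: 0% = DMSO only and 100% = 100 µM cantharidin control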
Fam108B counter: blocks mouse Fam108B hydrolase in RBBP9 counter-screen. recombinant Fam108B, FP-Rh probe fluorescence polarization. inhibition, % at 9.51 µM. 300,000 tested, 0.33% active;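 active means inhibition above the screen mean inhibition plus 3 SD, computed separately per campaign, cut at about 18% in these data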;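 further: inhibitors lower polarization as less probe binds the enzyme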
LYPLA1 counter: counter-screen for PME1 inhibitors: inhibitors of human LYPLA1. 320,000 tested, 0.16% active. recombinant LYPLA1, FP-Rh probe fluorescence polarization. inhibition, % at 5.9 µM. AID 2174. O75608;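 active means inhibition above the mean of all tested compounds plus 3 SD, set per campaign, cut at about 14% in these data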;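 further: inhibitors block serine hydrolase probe labeling of LYPLA1 so polarization falls; 0% = enzyme with DMSO and 100% = wells lacking LYPLA1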
Target sequence (O75608 whole entry, looked up): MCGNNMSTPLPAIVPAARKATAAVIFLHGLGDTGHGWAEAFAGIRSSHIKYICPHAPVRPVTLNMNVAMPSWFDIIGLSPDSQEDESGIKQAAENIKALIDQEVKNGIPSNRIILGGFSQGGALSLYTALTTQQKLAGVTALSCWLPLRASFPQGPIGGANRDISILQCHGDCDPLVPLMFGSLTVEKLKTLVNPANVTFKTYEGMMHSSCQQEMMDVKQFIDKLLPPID
PME-1 inh: blocks human protein phosphatase methylesterase 1 | inhibition, % at 5.9 µM | 320,000 tested, 0.53% active | Q9Y570 | recombinant PME-1, FP-Rh probe fluorescence polarization;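 active means inhibition above the campaign mean of all compounds plus 3 SD, cut at about 26% in these data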;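 further: competitive labeling of PME-1 active site by serine hydrolase directed probe; 0% = PME-1 with DMSO and 100% = wells lacking PME-1 enzyme; inhibitors block probe labeling so polarization falls and inhibition rises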
PP1 counter: counter-screen for PP5 inhibitors: inhibitors of human PP1-alpha | P62136 | purified PP1alpha, OMFP fluorescence | inhibition, % at 6.7 µM | 320,000 tested, 0.9% active | AID 2235;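 active means inhibition above the mean inhibition of all tested compounds plus 3 SD, computed separately for each screening campaign, cut at about 15% in these data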
PP1 inh confirm: confirmation of human PP1 phosphatase inhibitors. purified PP1alpha, OMFP substrate fluorescence. 1,900 tested, 52% active. inhibition, % at 6.7 µM. shares compounds with PP1 counter;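 active means mean PP1 inhibition above a set limit taken from the earlier primary screen, cut at about 15% in these data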
PP5 inh counter: PP5 phosphatase inhibition, counter-screen for PP1 inhibitors; inhibition, % at 6.7 µM; shares compounds with PP1 counter; AID 2360; purified PP5c, OMFP fluorescence; 1,900 tested, 4% active;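 active means mean PP5 inhibition over triplicate wells above about 9.5% taken from the earlier PP1 screen, limit read from the data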
Active calls of the source: *; · = not tested or not shown.

SMILES | LYPLA2 counter | PP5 inh | Fam108B counter | LYPLA1 counter | PME-1 inh | PP1 counter | PP1 inh confirm | PP5 inh counter
O=c1[nH]c(NNC(=S)NC2CCCCC2)nc2c1C1(CCCC1)Cc1ccccc1-2 | -45.1 | 1.3 | -9.4 | -22.4 | -23.7 | 18.5* | 0.5 | -3.3
Cc1ccccc1C(C(=O)NCc1ccco1)N(CC1CCCO1)C(=O)Cn1nnc2ccccc21 (stereo unspecified) | -2.9 | 2.5 | 0.4 | 4.3 | 2.0 | 0.0 | · | ·
O=c1[nH]c(C2CCCN(S(=O)(=O)c3ccccc3)C2)nc2c1nnn2Cc1ccc2c(c1)OCCO2 (stereo unspecified) | 3.4 | 1.3 | 3.1 | 3.9 | 16.3 | 1.1 | · | ·
O=C(Nc1ccccc1)c1cc(S(=O)(=O)N2CCCCC2)ccc1N1CCOCC1 | 4.1 | 3.3 | · | -1.6 | 1.4 | -1.4 | · | ·
COC(=O)CCCCCN1C(=O)NC(c2ccccc2)C(C(=O)OCc2ccccc2)=C1C (stereo unspecified) | -7.4 | 6.2 | -4.4 | 0.2 | 4.2 | 7.8 | · | ·
COc1cccc(NC(=O)c2cc(-c3ccco3)nc3ccccc23)c1 | -14.0 | 0.3 | -6.9 | -2.1 | -19.4 | 17.9* | 3.1 | 0.2
COc1ccc(NC(=O)NNC(=O)COc2ccc3cc(Br)ccc3c2)c(OC)c1 | -3.5 | -1.3 | -12.2 | -2.6 | -7.8 | 19.9* | 23.3* | -6.2
COc1cnc(-c2ccccn2)nc1Oc1ccc(Cl)c2ccccc12 | -4.1 | 6.5 | -2.2 | -5.5 | -6.1 | 50.4* | 42.9* | 0.8
CC(NC(=O)c1cc(S(=O)(=O)N(C)C)ccc1Cl)c1ccc(-n2ccnc2)cc1 (stereo unspecified) | 1.3 | 2.4 | -2.0 | 0.1 | 2.4 | -1.9 | · | ·
CCn1c(=O)c(C(=O)NNC(=O)c2ccccc2Cl)c(O)c2ccccc21 | 8.0 | 1.4 | 1.2 | 0.0 | -1.6 | 19.1* | 13.9 | -2.3
COc1cc(/C=C2/SC(=S)NC2=O)ccc1OS(=O)(=O)c1ccc(C)cc1 | -7.4 | 3.5 | -1.8 | -3.9 | -9.4 | 25.5* | 30.9* | 2.0
O=C(O)C1C2CCC(O2)C1C(=O)Nc1cccc(Cl)c1 (stereo unspecified) | -5.1 | 69.3* | -2.2 | -1.2 | 3.2 | 70.5* | 16.6* | 25.3*
COc1ccc2c3c(cccc13)C(=O)N(O)C2=O | 4.3 | -0.4 | 0.6 | 3.1 | -0.6 | 25.7* | 41.9* | -3.5
C#CCOCCOCCOCCNc1nc(N2CCN(C(=O)CCCCCCCCCCNC(=O)[C@H]([C@@H](C)CC)n3cc(CCCCCN)nn3)CC2)nc(N2CCN(C(=O)CCCCCCCCCCNC(=O)[C@H](CO)n3cc(CCCCCN)nn3)CC2)n1 | 18.8 | 4.7 | 3.4 | 1.2 | -5.2 | 53.2* | 25.6* | -2.1
Cc1cccc(C(=O)Oc2ccc(/C=N/O)cc2)c1 | 3.2 | 4.7 | 2.2 | -1.7 | -2.2 | 0.7 | · | ·
O=C(Nc1nncs1)C1CC(=O)N(CCc2ccc(F)cc2)C1 (stereo unspecified) | 1.7 | 0.8 | 0.2 | 3.5 | 0.1 | -0.7 | · | ·
CCN1CCN(Cc2ccc(NC(=O)c3cc(NC(=O)N4CCNC4=O)cc(OC)c3)cc2C(F)(F)F)CC1 | -9.1 | 3.3 | 2.6 | -3.4 | 0.1 | -1.0 | · | ·
CCCCn1c(N)c(N(CC(C)C)C(=O)C2CCN(S(=O)(=O)c3ccc(OCC)cc3)CC2)c(=O)[nH]c1=O | -3.5 | 0.0 | 2.6 | 0.5 | 0.2 | -0.2 | · | ·
CCOc1ccc(/C=C2\SC(=S)N(CCC(=O)N(CCO)c3ccccc3)C2=O)cc1 | -6.8 | 5.2 | -6.7 | -1.5 | -8.3 | 21.9* | 8.2 | 4.0
O=C(CCN1C(=O)/C(=C/c2ccccc2Cl)SC1=S)NC1C=CS(=O)(=O)C1 (stereo unspecified) | 1.6 | -1.2 | -3.9 | 1.0 | -1.8 | 23.7* | 24.4* | -1.0
Cc1noc(/C=C/c2ccco2)c1S(=O)(=O)N1CCC(C(=O)N(C)Cc2ccccc2)CC1 | -7.8 | 3.6 | 0.9 | -5.4 | -2.5 | 18.7* | 10.5 | 0.1
CCOc1ccc(NC(=O)CN(C)Cc2ccc3c(c2)OCO3)cc1S(=O)(=O)N1CCCC1 | -8.8 | 0.4 | · | 0.5 | -4.5 | 0.1 | · | ·
Cn1c(C(=O)NN)cc2cc(Oc3ccccc3)ccc21 | 6.1 | 2.8 | -6.3 | 3.1 | -3.0 | 2.8 | · | ·
Cc1ccn2c(Nc3ccc4c(c3)OCO4)c(-c3ccccn3)nc2c1 | 8.1 | 3.5 | 0.6 | 1.6 | -3.2 | 28.3* | 47.2* | -1.6
CCCCCCN(C(=O)CCCCCN1C(=O)NC(c2cccc([N+](=O)[O-])c2)C(C(=O)OCc2ccccc2)=C1C)C(C(=O)NCCCC)c1ccc(OCC(=O)OC)c(C(=O)OC)c1 (stereo unspecified) | -1.2 | 5.6 | -2.3 | -4.6 | -4.0 | 35.6* | 37.2* | 4.5
Cc1ccc(CNC(=O)CN2CCN(c3ccc(F)cc3)CC2)cc1 | -1.4 | 1.3 | 0.6 | 1.4 | 19.4 | -3.6 | · | ·
CCc1ccccc1OCC(=O)Nc1cc(S(=O)(=O)N(CC)CC)ccc1N1CCOCC1 | -2.1 | 0.7 | · | -3.1 | 12.3 | 12.4 | · | ·
CCOC(=O)c1cc(-c2ccccc2)nc2c1c(C)nn2-c1ccccn1 | 1.0 | 1.4 | -3.1 | -0.5 | -1.5 | 30.6* | 31.5* | -3.0
COc1ccccc1CNC(=O)C1CC2Cn3c(nc4cc(Cl)c(Cl)cc43)C2N1C (stereo unspecified) | -1.1 | 2.4 | 2.0 | -0.2 | 1.1 | -2.8 | · | ·
Cc1ccc(C(=O)c2oc3nc(C)cc(C)c3c2N)cc1 | -0.3 | 2.9 | 6.1 | -2.5 | 2.0 | 20.8* | -4.2 | -7.4
